Algae TAG accum: inducers of triacylglycerol accumulation in Chlamydomonas reinhardtii algae; calls only at 10 µM (by protocol); AID 1159537; actives 0.84% (n = 44,000); Chlamydomonas reinhardtii TAG, Nile Red fluorescence, 72 h; call rule not given here;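 further: hits raise Nile Red signal meaning more stored TAG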
Of the large screens only hits and unclear results are named; the others gave an inactive call. Many of the other results were omitted from the sample, so hits are more common in it than they were.

COc1ccc(O)c(CN2CCN(Cc3ccc(Cl)cc3)CC2)c1	none
Cc1cccc(N2CCN(Cc3cccc([N+](=O)[O-])c3)CC2)c1C	none
OCCN1CCN(Cc2ccc(F)c(F)c2)CC1	none
Cc1ccccc1N1CCN(Cc2ccccc2)CC1	none
CCC1CCC(NCCc2cccc(F)c2)CC1 (centres undefined)	none
Cc1ccccc1N1CCN(Cc2cccc(F)c2)CC1	none
CCN1CCC(NC2C3CC4CC(C3)CC2C4)CC1 (centres undefined)	none
O=[N+]([O-])c1ccc(CN2CCN(Cc3ccccc3)CC2)cc1	Algae TAG accum active
Fc1ccc(N2CCN(CCc3ccccc3)CC2)cc1	Algae TAG accum active
Oc1ccc(Cl)cc1CN1CCN(Cc2ccccc2)CC1	Algae TAG accum active
Cc1ccccc1N1CCN(Cc2ccc(Br)cc2)CC1	none
OCCN1CCN(Cc2ccc(Cl)cc2)CC1	none
COc1ccc(CCN(C)Cc2cccc([N+](=O)[O-])c2)cc1OC	none
